The results in this text go back to PubChem BioAssay.

A word on the inhibition: it is the change of the read-out against control, counted positive when it falls.

Values joined by “and” are separate entries in the source; they are usually repeats but may differ in a detail not shown here. Equal entries are not always repeated. A number with no mark means an inactive call. Active and inactive are the calls of the source.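 How the source made its calls: active means inhibition at or above 50% relative to wild type and mutant plate controls; inactive means inhibition below 50%.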

The experiment is described as follows: inhibitors of Chlamydomonas gravitaxis, primary screen, whole organism, Chlamydomonas reinhardtii, WT vs cilia-less mutant, absorbance, 96-well (AID 463189).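 Further: 0% = wild type cc124 cells in DMSO and 100% = ciliumless bld1 mutant cells.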 As to conditions: OD600 absorbance, 2 days, at 10 µM, stronger effect = higher value.
`OC[C@H]1NC[C@@H](O)[C@@H]1O`: the inhibition is -9.59%.

In the case of `Cc1cccc(/C=C/c2ccccc2)n1`, the inhibition was 27.5%.

`O=C(O)C1=CCCNC1`: the inhibition was 5.21%.

Regarding `COc1cc(Cc2cnc(N)nc2N)cc(OC)c1OC`, the inhibition was 0.332%.

On to `N=C(N)SCCc1ccc(CCSC(=N)N)cc1`, for which the inhibition was 9.2%.

Turning to `NCC1OC(O[C@@H]2[C@H](O)C(OC3C(O)C(N)CC(N)C3OC3OC(CO)C(O)C(O)C3N)O[C@@H]2CO)C(N)C(O)C1O` (stereo partly specified), the inhibition is 4.9%.

Regarding `CCNC(=O)C1OC(n2cnc3c(NCc4ccccc4)ncnc32)C(O)C1O` (stereo unspecified), the inhibition is -0.03%.

Turning to `COc1ccc(CCCOc2cc(CCn3ccnc3)ccc2OC)cc1`, the inhibition was 1.24%.

`CCN1C(=O)C=CC1=O`: the inhibition is -6.91%.

With `C=C/C(C)=C/[C@@]1(C)SC(=O)C(C)=C1O`, the inhibition was 5.01%.

For `COc1cc(OC)c(/C=C2/C(=O)Nc3ccccc32)c(OC)c1`, the inhibition was 6.51%.

Regarding `[N-]=[N+]=Nc1ccc(C(=O)CSC[C@H](NC(=O)CC[C@H](N)C(=O)O)C(=O)NCC(=O)O)cc1`, the inhibition was -0.598%.

`c1ccc(CN2CCC3(CCCc4ccccc43)CC2)cc1`: the inhibition was 89% (active).

For the molecule `CN(C)CCC=C1c2ccccc2C=Cc2ccccc21`, the inhibition is 12.9%.

With `CC(C)(C)[C@]1(O)CCN2C[C@H]3c4ccccc4CCc4cccc(c43)[C@@H]2C1`, the inhibition is 3.49% and -7.42%.

On to `CCCn1c(=O)c2[nH]c(-c3ccc(S(=O)(=O)O)cc3)nc2n(CCC)c1=O`, for which the inhibition was 1.25%.
